# Hits are enriched below; roughly 21% of the tested compounds scored in any of these assays.
# CHX counter: counter-screen for Shiga toxin inhibitors: cycloheximide protein synthesis inhibition; max response, %; cell reporter, cycloheximide protein synthesis inhibition counterscreen; hit rate 12% among 300,000; in the data active = max response mostly above about 13%, no sharp cut-off; inactive = mostly below about 14%; note: read at 38.3 µM for the half of the compounds with a filed dose; 0% is about no effect
# HCV inh: HCV inhibition; Huh7.5.1 HCVcc-Cre infection, luciferase reporter, 44 h; AID 651820; hit rate 3.4% among 340,000; Potency, µM (titrated, usually from 41.8 µM), for the others: at the highest dose activity change, negative = inhibition, actives largely listed as inhibitors; note: potency is the fitted concentration of half-maximal effect; % is set by controls: 0 for no effect and ±100 for the full control effect
#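 A cell-based infection assay in which seeded cells (1,000 per well) receive test compound after 4 h, are inoculated with HCVcc-Cre at approximately 0.5 moi, and are incubated 44 h before luminescence detection.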
# HCMV inh: blocks human cytomegalovirus replication; hit rate 4.5% among 410,000; HFF cells, HCMV-luciferase reporter, 72 h; active compounds read low; activity change, negative = inhibition, % at 57.5 µM; in the data active = activity change below about -60%; inconclusive = no clear call, values can overlap the other calls; inactive = above about -39%; note: % is set by controls: 0 for no effect and ±100 for the full control effect
#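 Two-dose cell screen: HFF monolayers treated with compounds and infected with luciferase-expressing HCMV at 1 PFU/cell, 72 h at 37C, then lysed for luciferase measurement.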
# Shiga inhibitor: inhibitors of Shiga toxin in Vero cells. Vero cells, Shiga toxin protein synthesis inhibition reporter. inhibition, % at 38.7 µM. hit rate 9.2% among 290,000; in the data active = inhibition mostly above about 28%, no sharp cut-off; inactive = mostly below about 43%; note: 0% is about no effect
# Pf growth 96h: P. falciparum growth inhibition at 96 hour, primary screen for plastid delayed-death inhibitors. P. falciparum luciferase reporter growth, 96 h. Potency, µM (series often up to 28.7 µM), inactives show top-dose activity change, negative = inhibition, actives largely listed as inhibitors. hit rate 6.9% among 320,000. AID 504834; note: potency is the fitted concentration of half-maximal effect; % is set by controls: 0 for no effect and ±100 for the full control effect
#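 Delayed-death screen, second-generation endpoint: infected erythrocytes, 2% hematocrit, 0.05% parasitemia final; 96 hours at 37 C, 5% CO2; luciferase detection reagent; luminescence decrease equals reduced growth.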
# Pf growth 48h: inhibits P. falciparum growth in the first generation, 48 h | P. falciparum luciferase growth in erythrocytes, 48 h | Potency, µM (highest dose often 28.7 µM), without a hit: top-dose activity change, negative = inhibition, actives largely listed as inhibitors | hit rate 5.9% among 310,000 | AID 504832; note: potency is the fitted concentration of half-maximal effect; % is set by controls: 0 for no effect and ±100 for the full control effect
#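 First compound was added to culture medium, then infected red cells at 0.1% parasitemia and 2% hematocrit (final). After incubation at 37 C under 5% CO2, luciferase detection reagent was dispensed and light output recorded.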
# The depositor's hits bear a star; ? = inconclusive; . = not tested or not shown; ! = not active in a repeat; [ ] = remark or other dose. Unless noted, calls come from the whole dose curve; as a rule, active = well fitted inhibition curve with a large enough effect; inconclusive = small, poorly fitted or top-dose-only effect, or another doubt; inactive = no such curve, though single readings can be large or run the other way.
SMILES,CHX counter,HCV inh,HCMV inh,Shiga inhibitor,Pf growth 96h,Pf growth 48h
COc1ccc(C2CC(=O)c3sc(N)nc3C2)cc1 (stereo not drawn),-2.9,5.3%,41.0,21.0,2.62µM*,2.94µM*
CC(C)C(NC(=O)c1ccccc1NC(=O)c1ccco1)C(=O)NNC(=O)c1ccncc1 (stereo not drawn),-2.3,-0.1%,?,-8.2,?,?
COC(=O)c1ccc(/C=C/c2nc3ccccc3c(=O)[nH]2)cc1,12.7,15.9%,-5.3,50.8*,155.9%,151.4%
CCCOc1ccc(C(=O)c2ccccc2C(=O)OC2CCOC2=O)cc1OCCC (stereo not drawn),.,?,26.5,.,-11.1%,?
COc1ccc(N2CCN(C(=O)CN3C(=O)NC4(CCCCC4C)C3=O)CC2)cc1 (stereo not drawn),.,15.1%,2.3,.,.,.
O=c1cc(-c2cccc(Cl)c2)oc2cccc(O)c12,26.7*!,32.3%[8.37 µM],4.1,97.2,?,8.0%
CC1CCCC(NC(=O)C2CCN(S(=O)(=O)N3CCCCCC3)CC2)C1C (stereo not drawn),-3.1,?,1.9,10.0,?,?
O=C(C1Cc2ccccc2CN1S(=O)(=O)c1ccc(F)cc1)N1CCCCC1 (stereo not drawn),-2.1,12.5%,10.4,13.9,.,-15.8%
O=C(CSc1nnc2ccc(-c3cccnc3)nn12)Nc1ccccc1F,.,14.6%,-7.5,.,-12.8%,16.5%
CCOC(=O)c1c(NC(=O)c2ccc(S(=O)(=O)N3CCCC(C)C3)cc2)sc2c1CC(C)(C)NC2(C)C (stereo not drawn),.,.,-33.1,.,.,.
CCOC(=O)c1cccc(NC(=O)CSc2ncc3c(n2)-c2ccc(Cl)cc2N(Cc2ccccc2)S3(=O)=O)c1,.,.,6.7,.,.,.
CN(C)CCCn1c(SCC(=O)N2c3ccccc3Sc3ccccc32)nc2ccccc2c1=O,-9.2,12.6µM*,-98.8*,-29.2,4.15µM*,10.4µM*
CCC(C)NC(=O)c1c(F)c(F)c(F)c(F)c1F (stereo not drawn),-3.5,13.2%,-67.7*,-8.7,-3.9%,-27.4%
CC(C)(C)OC(=O)N1CCC(c2c(C(=O)NCc3ccco3)cnn2-c2ccccc2Cl)CC1,.,.,0.0,.,.,.
Cc1ccccc1NC(=O)/C(C#N)=C\c1cccnc1,-1.6,12.0%,19.6,-3.2,14.7%,5.5%
Cc1ccc(CNC(=O)C2CCC(CNc3nc(=S)[nH]c4ccccc34)CC2)cc1 (stereo not drawn),-3.7,?,-17.2,-3.7,120.6%,?
CCc1ccc(C(=O)COC(=O)CNC(=O)c2ccc(N3C(=O)c4ccccc4C3=O)cc2)cc1,0.5,20.7%,17.4,-11.7,14.7µM*,35.9%
COc1ccccc1NC(=O)OC(C)c1ccc(Cl)cc1 (stereo not drawn),7.4,?,-14.1,26.7,?,-7.3%
Cc1ccc(Cn2c(=O)n(CCc3ccccc3)c(=O)c3c(C)c(C)sc32)cc1,.,.,-14.7,.,.,.
S=c1[nH]ncn1/N=C/c1ccc(N2CCOCC2)cc1,25.9*,5.0%,60.3,32.3*,92.4%,.
CC(=O)Nc1ccc(NC(=O)CCCCCN2C(=O)c3ccccc3C2=O)cc1,0.2,5.5%,38.6,-5.3,-12.1%,.
CCOC(=O)c1ccccc1NC(=O)N(C)CCc1c(C)nn(CC)c1C,.,.,52.6,.,.,.
CC1=CC2=NC(=O)/C(=C\c3cc(C)n(-c4ccccc4F)c3C)C(=N)N2O1,29.1*,?,5.4,58.9*,?,10.4µM*
CCOC(=O)C1=C(c2ccccc2)O/C(=C(/C#N)C(F)(F)F)S1,8.3,.,.,34.6,.,9.28µM*
c1ccc(NC2=Nc3ccccc3CC2)cc1,36.8*,2.5%,38.6,44.5*,?,.
SMILES,CHX counter,HCV inh,HCMV inh,Shiga inhibitor,Pf growth 96h,Pf growth 48h
O=S(=O)(Nc1c(Br)cc(Br)c2cccnc12)C1CC1,-5.1,.,.,-3.9,.,.
Nc1ccc2c(c1)C(=O)N(c1cccc3ccccc13)C2=O,11.5,-6.0%,-9.5,.,-27.5%,6.5%
CC(C)c1cc(CNC(=O)CCc2nnc(CCCCc3ccccc3)o2)on1,10.1,9.4%,26.1,25.7,?,-23.0%
COc1cccc(-c2nnc(SCC(=O)Nc3cc(C)on3)o2)c1,24.5*,23.0%,-29.4,53.5,.,0.0%
O=c1c2c3nc4ccccc4nc3n(/N=C/c3ccccn3)c2ncn1-c1ccccc1,1.3,-84.7%,-26.9,-12.1,-74.5%,?
Cc1cc(C(=O)Cn2nnc3ccccc3c2=O)c(C)n1Cc1cccs1,36.5*,-22.8%,5.8,52.2,107.3%,81.7%
Cc1ccc(CNC(=O)c2nc(SCc3cccc(C)c3)ncc2Cl)cc1,.,.,-10.1,.,.,.
O=C(NCCCn1ccnc1)c1ccc(Br)o1,-3.0,23.3%,-33.2,18.1,19.9%,.
COCc1cc(C)nc(SCC(=O)Nc2cccc(C)c2C)c1C#N,-2.1,?,?,16.2,?,?
Cc1ccc(S(=O)(=O)c2nc(-c3ccccc3)oc2SCC(=O)NC2CCCCC2)cc1,.,.,19.6,.,.,.
C#CCOCCOCCOCCNc1nc(N2CCN(C(=O)CCCCCCCCCCNC(=O)[C@H](CO)n3cc(CCCCCN)nn3)CC2)nc(N2CCN(C(=O)CCCCCCCCCCNC(=O)[C@H](CCCN=C(N)N)n3cc(C[C@@H](C)CC)nn3)CC2)n1,.,-13.7%,.,.,2.62µM*,3.29µM*
O=S(=O)(c1ccc2ccccc2c1)N1CCN(c2ccc(O)cc2)CC1,.,?,-65.9*,.,.,.
CCCCCC(=O)N/N=C(\C)c1ccc(N2CCCCC2)cc1,47.7*,-5.7%,42.2,57.7*,?,-0.4%
Cc1c(Cl)cccc1NC(=O)Cn1cc(C(F)(F)F)cc(Cl)c1=O,-2.1,1.1%,-26.0,43.1,?,?
O=C(c1ccc([N+](=O)[O-])cc1)N1CCN(c2ccc(Nc3ccccc3)nn2)CC1,.,.,20.8,.,.,.
COc1cccc(CNC(=O)CCC2CCCN(c3cc(C)nc(N(C)C)n3)C2)c1 (stereo not drawn),-0.7,-3.2%,-38.2,11.6,?,?
COc1ccc(NC(=O)CCNS(=O)(=O)c2cccc3nonc23)c(OC)c1,-5.6,-4.0%,-21.0,-0.2,-24.5%,7.7%
CC1CC1C(=O)NCCc1ccc(Cl)cc1 (stereo not drawn),17.5,-1.6%,41.5,27.4,-17.3%,-25.2%
Nc1c(C(=O)Nc2cccc(C(=O)O)c2)sc2nc3c(cc12)CCCC3,17.6*,4.3%,94.5,49.2,0.7%,98.5%
O=C(c1cccc(Oc2ccccc2)c1)N1CCN(c2ccccn2)CC1,11.6,?,-71.6*,5.9,-0.4%,-15.4%
COc1ccc(OC)c(S(=O)(=O)N/N=C(/C)c2ccc3c(c2)OCO3)c1,1.6,22.0%,?,-3.4,3.6%,26.3%
COc1ccc(-n2nc(C(=O)NCC(=O)N3CCC4(CC3)OCCO4)c3ccccc3c2=O)cc1Cl,23.4*,-24.9%,42.6,53.7*,117.5%,46.5%
O=C(NCc1csc(-c2cccs2)n1)c1ccccc1,32.3*,-21.1%,22.7,38.2*,104.6%,49.9%
C/C(=N\NC(=O)c1cccc2ccccc12)c1cccnc1,6.1,-6.5%,2.3,6.0,-2.7%,26.4%
CC(c1ccon1)N(C)C(=O)c1ccc2nc(Cc3cccc(Cl)c3)oc2c1 (stereo not drawn),19.0,3.8%,4.4,9.7,?,12.4%
COC(=O)C1=CN(Cc2ccccc2)C=C(C(=O)OC)C1c1ccc(O)c(OC)c1,-1.6,0.0%,-6.3,.,239.7%,13.1µM*

# Screening results: PubChem, National Center for Advancing Translational Sciences (NCATS)
